{
  "source": "the supplement of paper PMC12282887",
  "system": "E. coli BW25113 marRABp lux reporter",
  "assay": "promoter activity interaction Z-score (Lux/OD deviation from empty-vector control); higher = stronger promoter induction by the compound",
  "method": "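E. coli BW25113 (wild type or ΔmarA/ΔsoxS/Δrob) carrying pTU175 luxCDABE promoter reporters was grown in LB in 384-well plates at 37°C with each of 94 compounds at 4 two-fold concentrations, in biological duplicates. Luminescence and OD600 were read every 30 min for 12 h and integrated as AUC over 8 h (0-8 h WT, 1-9 h mutants). Lux AUC was divided by OD AUC; the interaction score is the residual of a Huber robust fit of each promoter against the empty-vector control, then Z-transformed per promoter.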",
  "note": "± gives the standard deviation of the averaged measurements.",
  "data": [
    {"molecule": "CC(C)Cc1ccc(C(C)C(=O)O)cc1", "note": "(configuration not stated) [Ibuprofen]", "values": [
      {"measurement": "promoter activity interaction Z-score", "setting": "12.9 µg/ml, genetic background: wild type", "result": "0.196 ± 0.28"},
      {"measurement": "promoter activity interaction Z-score", "setting": "12.9 µg/ml, genetic background: ΔmarA", "result": "0.232 ± 0.58"},
      {"measurement": "promoter activity interaction Z-score", "setting": "12.9 µg/ml, genetic background: Δrob", "result": "0.124 ± 0.06"},
      {"measurement": "promoter activity interaction Z-score", "setting": "12.9 µg/ml, genetic background: ΔsoxS", "result": "0.193 ± 0.14"},
      {"measurement": "promoter activity interaction Z-score", "setting": "25.8 µg/ml, genetic background: wild type", "result": "0.212 ± 0.12"},
      {"measurement": "promoter activity interaction Z-score", "setting": "25.8 µg/ml, genetic background: ΔmarA", "result": "0.172 ± 0.49"},
      {"measurement": "promoter activity interaction Z-score", "setting": "25.8 µg/ml, genetic background: Δrob", "result": "0.0582 ± 0.32"},
      {"measurement": "promoter activity interaction Z-score", "setting": "25.8 µg/ml, genetic background: ΔsoxS", "result": "0.0302 ± 0.03"},
      {"measurement": "promoter activity interaction Z-score", "setting": "51.6 µg/ml, genetic background: wild type", "result": "0.119 ± 0.036"},
      {"measurement": "promoter activity interaction Z-score", "setting": "51.6 µg/ml, genetic background: ΔmarA", "result": "-0.396 ± 0.089"},
      {"measurement": "promoter activity interaction Z-score", "setting": "51.6 µg/ml, genetic background: Δrob", "result": "0.159 ± 0.17"},
      {"measurement": "promoter activity interaction Z-score", "setting": "51.6 µg/ml, genetic background: ΔsoxS", "result": "-0.0798 ± 0.073"},
      {"measurement": "promoter activity interaction Z-score", "setting": "103.1 µg/ml, genetic background: wild type", "result": "-0.239 ± 0.093"},
      {"measurement": "promoter activity interaction Z-score", "setting": "103.1 µg/ml, genetic background: ΔmarA", "result": "0.541 ± 0.8"},
      {"measurement": "promoter activity interaction Z-score", "setting": "103.1 µg/ml, genetic background: Δrob", "result": "0.0177 ± 0.01"},
      {"measurement": "promoter activity interaction Z-score", "setting": "103.1 µg/ml, genetic background: ΔsoxS", "result": "-0.0508 ± 0.43"}
    ]},
    {"molecule": "C[C@H](CCC(=O)O)[C@H]1CC[C@H]2[C@@H]3CC[C@@H]4C[C@H](O)CC[C@]4(C)[C@H]3CC[C@]12C", "note": "[Lithocholic acid]", "values": [
      {"measurement": "promoter activity interaction Z-score", "setting": "23.5 µg/ml, genetic background: wild type", "result": "0.0125 ± 0.049"},
      {"measurement": "promoter activity interaction Z-score", "setting": "23.5 µg/ml, genetic background: ΔmarA", "result": "0.215 ± 0.24"},
      {"measurement": "promoter activity interaction Z-score", "setting": "23.5 µg/ml, genetic background: Δrob", "result": "0.171 ± 0.16"},
      {"measurement": "promoter activity interaction Z-score", "setting": "23.5 µg/ml, genetic background: ΔsoxS", "result": "-0.00159 ± 0.033"},
      {"measurement": "promoter activity interaction Z-score", "setting": "47.1 µg/ml, genetic background: wild type", "result": "0.0767 ± 0.14"},
      {"measurement": "promoter activity interaction Z-score", "setting": "47.1 µg/ml, genetic background: ΔmarA", "result": "0.199 ± 0.2"},
      {"measurement": "promoter activity interaction Z-score", "setting": "47.1 µg/ml, genetic background: Δrob", "result": "0.159 ± 0.08"},
      {"measurement": "promoter activity interaction Z-score", "setting": "47.1 µg/ml, genetic background: ΔsoxS", "result": "0.29 ± 0.41"},
      {"measurement": "promoter activity interaction Z-score", "setting": "94.1 µg/ml, genetic background: wild type", "result": "-0.14 ± 0.0041"},
      {"measurement": "promoter activity interaction Z-score", "setting": "94.1 µg/ml, genetic background: ΔmarA", "result": "-0.0736 ± 0.21"},
      {"measurement": "promoter activity interaction Z-score", "setting": "94.1 µg/ml, genetic background: Δrob", "result": "0.0252 ± 0.008"},
      {"measurement": "promoter activity interaction Z-score", "setting": "94.1 µg/ml, genetic background: ΔsoxS", "result": "-0.23 ± 0.21"},
      {"measurement": "promoter activity interaction Z-score", "setting": "188.3 µg/ml, genetic background: wild type", "result": "-0.189 ± 0.024"},
      {"measurement": "promoter activity interaction Z-score", "setting": "188.3 µg/ml, genetic background: ΔmarA", "result": "0.0134 ± 0.26"},
      {"measurement": "promoter activity interaction Z-score", "setting": "188.3 µg/ml, genetic background: Δrob", "result": "0.123 ± 0.086"},
      {"measurement": "promoter activity interaction Z-score", "setting": "188.3 µg/ml, genetic background: ΔsoxS", "result": "0.0918 ± 0.55"}
    ]}
  ]
}
